Measurements taken from PubChem BioAssay (EPA / NIEHS).
Several values for one entry are separate records, joined by “and”; a condition that tells them apart may be missing. Equal values may be shown once. Results filed as inconclusive are left out. Activity calls are given as the source filed them. How the source made its calls: active means hit-call score of the fitted dose curve at least 0.9, where 1 is the maximum; inconclusive means response in the unintended direction; inactive means score below 0.9.

Biological target: human Phosphatase and Tensin Homolog (PTEN), PTEN (gene 5728) (UniProt P60484)
Assay: NVS_ENZ_hPTEN: NovaScreen (NVS) Enzymatic Assay for human Phosphatase and Tensin Homolog (PTEN) (AID 2283203)
Procedure: (§1) NVS_ENZ_hPTEN is a biochemical, single-readout assay that uses extracted gene-proteins in a cell-free assay. Measurements were taken 1 hour after chemical dosing in a 384-well plate.NVS_ENZ_hPTEN is one of one assay component(s) measured or calculated from the NVS_ENZ_hPTEN assay. It is designed to make measurements of enzyme activity, a form of enzyme reporter, as detected with fluorescence intensity signals by Fluorescence and electrophoretic mobility shift technology.Data from the assay component NVS_ENZ_hPTEN was analyzed into 1 assay endpoint. This assay endpoint, NVS_ENZ_hPTEN, was analyzed in the positive analysis fitting direction relative to DMSO as the negative control and baseline of activity. Using a type of enzyme reporter, loss-of-signal activity can be used to understand changes in the enzymatic activity as they relate to the gene PTEN. Furthermore, this assay endpoint can be referred to as a primary readout, because this assay has produced multiple assay endpoints where this one serves a enzymatic activity function. To generalize the intended target to other relatable targets, this assay endpoint is annotated to the phosphatase intended target family, where the subfamily is dual-specific phosphatase.
(§2) Binding assays used specific radioligands (tritiated, iodinated) with non-radioactive competitive displacement ligands in agonist or antagonist protocols (as indicated) and various reference compounds and inhibitors to titrate specific binding to receptors and transporters. Most enzyme assays (CYPs, kinases, phosphatases, proteases, HDACs) used recombinant protein and specific substrates (fluorescence mostly, some colorimetric and radioactive) and inhibitors, followed by a biochemical separation of substrate and product. All assays for the biochemical HTS were initially run in duplicate at a single concentration (10 uM for CYP450 assays and 25 uM for all others). […] Each assay was run with positive and negative controls, and concurrent controls on every plate. The follow-up (secondary) screen tested active chemical-pairs in concentration series, as well as a few additional assays not tested in the primary screen, some selected negative inactives, and several cases re-run in the concentration series for confirmatory purposes.

Sequence of human Phosphatase and Tensin Homolog (PTEN), PTEN (gene 5728) (P60484 whole entry, looked up): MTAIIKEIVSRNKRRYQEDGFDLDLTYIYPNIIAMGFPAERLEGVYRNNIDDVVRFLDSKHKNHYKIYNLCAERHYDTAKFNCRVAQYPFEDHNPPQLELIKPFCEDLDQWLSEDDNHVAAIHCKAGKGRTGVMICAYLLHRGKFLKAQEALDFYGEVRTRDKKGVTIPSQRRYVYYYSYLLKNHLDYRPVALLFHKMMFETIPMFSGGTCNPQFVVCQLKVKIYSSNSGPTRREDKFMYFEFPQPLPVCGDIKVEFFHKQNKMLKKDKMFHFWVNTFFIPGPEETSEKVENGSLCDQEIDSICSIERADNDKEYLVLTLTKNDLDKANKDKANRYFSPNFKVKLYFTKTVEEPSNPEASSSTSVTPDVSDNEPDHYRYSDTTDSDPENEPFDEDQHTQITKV

Q: With `C#CC(C)(C)NC(=O)c1cc(Cl)cc(Cl)c1` as the compound, how does the outcome read?
A: The outcome was “inactive”.

Q: `CC(C)[C@H](C(=O)O[C@H](C#N)c1cccc(Oc2ccccc2)c1)c1ccc(Cl)cc1` was tested. Which outcome did it give?
A: Its outcome is “inactive”.

Q: With `CC[C@H](C)[C@H]1O[C@]2(C=C[C@@H]1C)C[C@@H]1C[C@@H](C/C=C(\C)[C@@H](O[C@H]3C[C@H](OC)[C@@H](O[C@H]4C[C@H](OC)[C@@H](NC)[C@H](C)O4)[C@H](C)O3)[C@@H](C)/C=C/C=C3\CO[C@@H]4[C@H](O)C(C)=C[C@@H](C(=O)O1)[C@]34O)O2` as the compound, how does the AC50 read?
A: Its AC50 is 4.5 nM (active).

Q: Which AC50 does the source give for `CN(C)[C@@H]1C(=O)C(C(N)=O)=C(O)[C@@]2(O)C(=O)C3=C(O)c4c(O)cccc4[C@@](C)(O)[C@H]3[C@H](O)[C@@H]12` here?
A: The AC50 was 2.52 µM (active) and 1.53 µM (active) and 2.46 µM (active).

Biological target: Tyrosine-protein phosphatase non-receptor type 12 (Homo sapiens) (UniProt Q05209)
Assay: NVS_ENZ_hPTPN12: NovaScreen (NVS) Enzymatic Assay for human Protein Tyrosine Phosphatase Non-receptor Type 12 (PTPN12) (AID 2283204)
In short: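 Single-concentration duplicates (25 uM) preceded singleton concentration-response up to 50 uM for chemicals passing threshold. Cell-free recombinant PTPN12 activity was read 1.33 h after dosing via fluorescence after mobility-shift separation; loss of signal versus DMSO.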

Sequence of Tyrosine-protein phosphatase non-receptor type 12 (Homo sapiens) (Q05209 whole entry, looked up): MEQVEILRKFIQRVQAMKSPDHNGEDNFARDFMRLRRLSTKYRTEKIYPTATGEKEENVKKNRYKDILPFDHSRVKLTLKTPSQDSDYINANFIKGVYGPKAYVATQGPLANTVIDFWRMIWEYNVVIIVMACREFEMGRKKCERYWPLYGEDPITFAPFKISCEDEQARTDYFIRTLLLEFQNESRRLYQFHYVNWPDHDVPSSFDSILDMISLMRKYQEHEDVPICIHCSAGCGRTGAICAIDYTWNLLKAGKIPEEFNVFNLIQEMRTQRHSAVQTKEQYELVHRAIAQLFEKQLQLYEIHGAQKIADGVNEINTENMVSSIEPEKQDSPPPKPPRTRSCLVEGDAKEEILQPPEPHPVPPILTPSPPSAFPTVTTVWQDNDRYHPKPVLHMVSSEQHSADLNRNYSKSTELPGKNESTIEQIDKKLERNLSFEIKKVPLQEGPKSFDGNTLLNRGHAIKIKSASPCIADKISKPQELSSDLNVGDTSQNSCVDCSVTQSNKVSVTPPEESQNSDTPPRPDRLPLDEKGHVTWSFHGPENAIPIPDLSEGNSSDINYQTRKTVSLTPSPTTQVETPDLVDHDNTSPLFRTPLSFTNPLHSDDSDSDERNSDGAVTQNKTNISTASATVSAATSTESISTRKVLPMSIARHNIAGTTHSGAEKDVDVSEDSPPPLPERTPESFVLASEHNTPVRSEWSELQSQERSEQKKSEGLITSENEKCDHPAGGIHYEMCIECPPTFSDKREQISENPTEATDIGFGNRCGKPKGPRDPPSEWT

Q: With `COc1cc(OC)nc(Sc2cccc(Cl)c2C(=O)O)n1` as the compound, how does the outcome read?
A: Its outcome is “inactive”.

Q: For `CCCCSP(=O)(SCCCC)SCCCC`, which outcome is on record?
A: The outcome was “inactive”.

Q: Which AC50 does the source give for `CN(C)[C@@H]1C(=O)C(C(N)=O)=C(O)[C@@]2(O)C(=O)C3=C(O)c4c(O)cccc4[C@@](C)(O)[C@H]3[C@H](O)[C@@H]12` here?
A: Its AC50 is 3.91 µM (active) and 18.2 µM (active) and 1.8 µM (active).

Biological target: Tyrosine-protein phosphatase non-receptor type 14 (Homo sapiens) (UniProt Q15678)
Assay: NVS_ENZ_hPTPN14: NovaScreen (NVS) Enzymatic Assay for human Protein Tyrosine Phosphatase Non-receptor Type 14 (PTPN14) (AID 2283206)
In short: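 Fluorescent substrate turnover by recombinant human PTPN14 was measured 0.5 h after compound addition, with substrate and product separated by mobility shift. Single-point screening at 25 uM, then concentration-response up to 50 uM for chemicals meeting threshold (e.g., 30% inhibition).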

Sequence of Tyrosine-protein phosphatase non-receptor type 14 (Homo sapiens) (Q15678 whole entry, looked up): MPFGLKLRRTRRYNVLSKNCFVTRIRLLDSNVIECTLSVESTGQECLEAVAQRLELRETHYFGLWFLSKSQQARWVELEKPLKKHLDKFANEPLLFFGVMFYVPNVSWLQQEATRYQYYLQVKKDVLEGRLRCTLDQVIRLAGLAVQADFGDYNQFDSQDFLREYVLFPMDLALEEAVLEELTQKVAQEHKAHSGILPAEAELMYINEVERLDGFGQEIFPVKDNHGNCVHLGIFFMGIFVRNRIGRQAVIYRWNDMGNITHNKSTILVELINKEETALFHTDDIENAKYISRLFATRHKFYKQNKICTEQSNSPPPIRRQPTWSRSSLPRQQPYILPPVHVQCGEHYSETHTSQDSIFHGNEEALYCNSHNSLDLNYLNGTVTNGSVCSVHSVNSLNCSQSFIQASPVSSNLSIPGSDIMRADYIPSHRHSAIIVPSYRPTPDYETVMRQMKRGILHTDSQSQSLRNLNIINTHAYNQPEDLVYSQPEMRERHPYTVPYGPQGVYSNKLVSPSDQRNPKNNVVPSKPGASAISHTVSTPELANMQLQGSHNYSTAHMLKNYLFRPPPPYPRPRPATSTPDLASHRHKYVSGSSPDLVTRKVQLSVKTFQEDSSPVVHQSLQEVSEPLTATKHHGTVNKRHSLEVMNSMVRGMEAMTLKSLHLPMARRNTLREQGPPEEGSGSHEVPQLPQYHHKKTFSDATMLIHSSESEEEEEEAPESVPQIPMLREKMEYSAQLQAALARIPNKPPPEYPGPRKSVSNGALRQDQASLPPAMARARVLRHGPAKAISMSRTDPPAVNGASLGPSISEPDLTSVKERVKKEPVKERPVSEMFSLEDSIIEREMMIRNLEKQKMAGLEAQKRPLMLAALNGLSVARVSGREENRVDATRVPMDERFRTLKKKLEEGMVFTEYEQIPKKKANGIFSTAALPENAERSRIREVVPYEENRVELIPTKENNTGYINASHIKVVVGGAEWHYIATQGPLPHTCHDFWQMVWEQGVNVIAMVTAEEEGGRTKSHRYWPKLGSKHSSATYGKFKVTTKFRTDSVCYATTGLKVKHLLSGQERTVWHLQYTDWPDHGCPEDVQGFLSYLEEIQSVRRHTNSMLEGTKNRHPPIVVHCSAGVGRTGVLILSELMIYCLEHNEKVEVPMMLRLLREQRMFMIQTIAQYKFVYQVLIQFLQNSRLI

Q: How did the outcome turn out when `CN1COCN(Cc2cnc(Cl)s2)C1=N[N+](=O)[O-]` was run?
A: Its outcome is “inactive”.

Q: Which outcome does the source give for `CCCCOC(=O)c1ccccc1C(=O)O` here?
A: Its outcome is “inactive”.

Q: How did the outcome turn out when `O=c1ccc(=O)[nH][nH]1` was run?
A: The outcome was “inactive”.

Q: Which outcome does the source give for `CNC(=O)Oc1cccc2c1OC(C)(C)O2` here?
A: Its outcome is “inactive”.

Q: For `CSC1=N[C@@](C)(c2ccccc2)C(=O)N1Nc1ccccc1`, which outcome is on record?
A: Its outcome is “inactive”.

Q: With `CN(C)[C@@H]1C(=O)C(C(N)=O)=C(O)[C@@]2(O)C(=O)C3=C(O)c4c(O)cccc4[C@@](C)(O)[C@H]3[C@H](O)[C@@H]12` as the compound, how does the AC50 read?
A: Its AC50 is 26.3 µM (active).

Q: `Nc1nc(N)nc(NC2CC2)n1` was tested. Which outcome did it give?
A: The outcome was “inactive”.

Q: Which outcome does the source give for `N#CSCSC#N` here?
A: The outcome was “inactive”.

Q: With `O=C(O)c1cc(Oc2ccc(C(F)(F)F)cc2Cl)ccc1[N+](=O)[O-]` as the compound, how does the outcome read?
A: Its outcome is “inactive”.

Q: With `CCNc1nc(Cl)nc(NC(C)(C)C#N)n1` as the compound, how does the outcome read?
A: Its outcome is “inactive”.

Q: With `CCC(=NOC/C=C/Cl)C1=C(O)CC(C2CCOCC2)CC1=O` (stereo unspecified) as the compound, how does the outcome read?
A: Its outcome is “inactive”.

Q: How did the outcome turn out when `CC(C)N(C(=O)SCC(Cl)=C(Cl)Cl)C(C)C` was run?
A: Its outcome is “inactive”.

Biological target: human Protein Tyrosine Phosphatase Non-receptor Type 2 (PTPN2), PTPN2 (gene 5771) (UniProt P17706)
Assay: NVS_ENZ_hPTPN2: NovaScreen (NVS) Enzymatic Assay for human Protein Tyrosine Phosphatase Non-receptor Type 2 (PTPN2) (AID 2283207)
Procedure: as §1, with “NVS_ENZ_hPTPN2” for “NVS_ENZ_hPTEN”, “plate.NVS_ENZ_hPTPN2” for “plate.NVS_ENZ_hPTEN”, “NVS_ENZ_hPTPN2,” for “NVS_ENZ_hPTEN,”, “PTPN2.” for “PTEN.”, “non-receptor tyrosine” for “dual-specific”
as §2

Sequence of human Protein Tyrosine Phosphatase Non-receptor Type 2 (PTPN2), PTPN2 (gene 5771) (P17706 whole entry, looked up): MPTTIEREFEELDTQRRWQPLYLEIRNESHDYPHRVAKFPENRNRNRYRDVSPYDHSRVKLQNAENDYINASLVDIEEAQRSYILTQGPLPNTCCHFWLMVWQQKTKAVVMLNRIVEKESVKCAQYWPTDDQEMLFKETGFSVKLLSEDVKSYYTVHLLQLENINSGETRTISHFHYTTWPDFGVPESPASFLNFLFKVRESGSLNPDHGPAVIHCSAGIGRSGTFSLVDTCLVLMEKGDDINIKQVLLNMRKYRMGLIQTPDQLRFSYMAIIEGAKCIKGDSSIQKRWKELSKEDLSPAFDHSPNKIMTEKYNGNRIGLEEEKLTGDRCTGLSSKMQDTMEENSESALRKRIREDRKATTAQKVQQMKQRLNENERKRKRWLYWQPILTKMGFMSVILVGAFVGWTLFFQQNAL

Q: How did the outcome turn out when `C#CC(C)(C)NC(=O)c1cc(Cl)cc(Cl)c1` was run?
A: Its outcome is “inactive”.

Q: For `CCc1cccc(CC)c1N(COC)C(=O)CCl`, which outcome is on record?
A: Its outcome is “inactive”.

Q: `Nc1c(Cl)cc([N+](=O)[O-])cc1Cl` was tested. Which outcome did it give?
A: Its outcome is “inactive”.

Q: `CN(C)[C@@H]1C(=O)C(C(N)=O)=C(O)[C@@]2(O)C(=O)C3=C(O)c4c(O)cccc4[C@@](C)(O)[C@H]3[C@H](O)[C@@H]12` was tested. Which AC50 did it give?
A: Its AC50 is 20.1 µM (active).

Q: With `S=C1NCCN1` as the compound, how does the outcome read?
A: Its outcome is “inactive”.

Q: How did the outcome turn out when `CCOP(=S)(OCC)Oc1cc(C)nc(C(C)C)n1` was run?
A: The outcome was “inactive”.

Biological target: human Protein Tyrosine Phosphatase Non-receptor Type 4 (PTPN4), PTPN4 (gene 5775) (UniProt P29074)
Assay: NVS_ENZ_hPTPN4: NovaScreen (NVS) Enzymatic Assay for human Protein Tyrosine Phosphatase Non-receptor Type 4 (PTPN4) (AID 2283208)
In short: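 Screened in duplicate at 25 uM, with hits then titrated to a top concentration of 50 uM. Recombinant Sf9-derived PTPN4 turnover was read by fluorescence with electrophoretic separation, 1.33 h after compound addition. DMSO served as baseline.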

Sequence of human Protein Tyrosine Phosphatase Non-receptor Type 4 (PTPN4), PTPN4 (gene 5775) (P29074 whole entry, looked up): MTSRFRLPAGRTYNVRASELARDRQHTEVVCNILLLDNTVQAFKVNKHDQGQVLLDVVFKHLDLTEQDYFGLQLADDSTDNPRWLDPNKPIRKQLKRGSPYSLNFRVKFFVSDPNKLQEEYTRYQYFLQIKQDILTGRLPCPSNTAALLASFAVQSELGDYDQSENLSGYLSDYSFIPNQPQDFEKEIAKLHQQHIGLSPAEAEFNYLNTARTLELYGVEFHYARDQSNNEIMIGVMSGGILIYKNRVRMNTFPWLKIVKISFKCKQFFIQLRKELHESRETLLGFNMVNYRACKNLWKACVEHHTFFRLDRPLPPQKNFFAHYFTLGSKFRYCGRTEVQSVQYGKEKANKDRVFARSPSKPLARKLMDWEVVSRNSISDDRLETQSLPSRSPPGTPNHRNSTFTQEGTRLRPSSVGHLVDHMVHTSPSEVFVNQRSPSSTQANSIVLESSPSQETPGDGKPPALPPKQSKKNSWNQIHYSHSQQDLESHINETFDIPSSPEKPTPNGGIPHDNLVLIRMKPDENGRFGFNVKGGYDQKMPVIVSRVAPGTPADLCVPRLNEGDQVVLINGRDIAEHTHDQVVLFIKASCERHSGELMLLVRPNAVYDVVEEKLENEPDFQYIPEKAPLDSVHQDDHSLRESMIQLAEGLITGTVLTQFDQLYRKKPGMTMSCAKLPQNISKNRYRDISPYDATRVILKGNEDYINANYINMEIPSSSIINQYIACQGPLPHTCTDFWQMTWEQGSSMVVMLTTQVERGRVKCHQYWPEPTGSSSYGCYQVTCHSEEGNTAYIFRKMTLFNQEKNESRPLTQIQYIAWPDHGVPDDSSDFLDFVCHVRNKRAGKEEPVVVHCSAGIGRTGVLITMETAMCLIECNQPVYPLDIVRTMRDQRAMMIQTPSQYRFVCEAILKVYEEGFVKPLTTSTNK

Q: Which outcome does the source give for `CCCOc1nn(C(=O)NS(=O)(=O)c2ccccc2C(=O)OC)c(=O)n1C` here?
A: Its outcome is “inactive”.

Q: For `CCOP(=S)(OCC)OC(Cl)C(Cl)(Cl)Cl` (stereo unspecified), which outcome is on record?
A: Its outcome is “inactive”.

Q: How did the outcome turn out when `Cc1ccn2nc(S(=O)(=O)Nc3c(F)cccc3F)nc2n1` was run?
A: Its outcome is “inactive”.

Q: For `CN(C)[C@@H]1C(=O)C(C(N)=O)=C(O)[C@@]2(O)C(=O)C3=C(O)c4c(O)cccc4[C@@](C)(O)[C@H]3[C@H](O)[C@@H]12`, which AC50 is on record?
A: The AC50 was 12.1 µM (active).

Q: `N#CSCSC#N` was tested. Which outcome did it give?
A: The outcome was “inactive”.

Biological target: human Protein Tyrosine Phosphatase Non-receptor Type 9 (PTPN9), PTPN9 (gene 5780) (UniProt P43378)
Assay: NVS_ENZ_hPTPN9: NovaScreen (NVS) Enzymatic Assay for human Protein Tyrosine Phosphatase Non-receptor Type 9 (PTPN9) (AID 2283209)
In short: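 Sf9-expressed enzyme in a cell-free assay, fluorescence read 1.33 h after dosing with mobility-shift separation of substrate and product. Tested at 25 uM in duplicate, then up to 50 uM; signal loss versus DMSO.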

Sequence of human Protein Tyrosine Phosphatase Non-receptor Type 9 (PTPN9), PTPN9 (gene 5780) (P43378 whole entry, looked up): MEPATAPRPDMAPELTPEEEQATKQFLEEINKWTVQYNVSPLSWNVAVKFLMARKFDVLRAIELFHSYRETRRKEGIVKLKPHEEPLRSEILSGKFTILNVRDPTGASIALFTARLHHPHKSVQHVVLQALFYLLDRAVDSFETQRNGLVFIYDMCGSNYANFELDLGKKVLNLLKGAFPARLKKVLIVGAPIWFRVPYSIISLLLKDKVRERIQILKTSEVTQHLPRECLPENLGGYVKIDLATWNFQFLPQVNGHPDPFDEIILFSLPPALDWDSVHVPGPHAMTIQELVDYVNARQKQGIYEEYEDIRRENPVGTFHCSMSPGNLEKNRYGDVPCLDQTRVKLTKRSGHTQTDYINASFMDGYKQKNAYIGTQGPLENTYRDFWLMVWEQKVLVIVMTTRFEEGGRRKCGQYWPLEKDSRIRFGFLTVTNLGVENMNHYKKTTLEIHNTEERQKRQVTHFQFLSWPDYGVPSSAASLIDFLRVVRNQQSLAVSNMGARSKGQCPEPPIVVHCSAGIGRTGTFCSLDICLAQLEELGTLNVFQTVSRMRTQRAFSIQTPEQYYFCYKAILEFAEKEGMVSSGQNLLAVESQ

Q: Which AC50 does the source give for `CCOP(=S)(OCC)OC(Cl)C(Cl)(Cl)Cl` (stereo unspecified) here?
A: Its AC50 is 12.7 µM (active).

Q: For `CN(C)[C@@H]1C(=O)C(C(N)=O)=C(O)[C@@]2(O)C(=O)C3=C(O)c4c(O)cccc4[C@@](C)(O)[C@H]3[C@H](O)[C@@H]12`, which AC50 is on record?
A: The AC50 was 2.57 µM (active).

Q: `N#CSCSC#N` was tested. Which outcome did it give?
A: Its outcome is “inactive”.

Biological target: human Protein Tyrosine Phosphatase Non-receptor Type 6 (PTPN6), PTPN6 (gene 5777) (UniProt P29350)
Assay: NVS_ENZ_hPTPN6: NovaScreen (NVS) Enzymatic Assay for human Protein Tyrosine Phosphatase Non-receptor Type 6 (PTPN6) (AID 2283210)
Procedure: NVS_ENZ_hPTPN6 is a biochemical, single-readout assay that uses extracted gene-proteins from SF9 in a cell-free assay. Measurements were taken 1.33 hours after chemical dosing in a 384-well plate.NVS_ENZ_hPTPN6 is one of one assay component(s) measured or calculated from the NVS_ENZ_hPTPN6 assay. It is designed to make measurements of enzyme activity, a form of enzyme reporter, as detected with fluorescence intensity signals by Fluorescence and electrophoretic mobility shift technology.Data from the assay component NVS_ENZ_hPTPN6 was analyzed into 1 assay endpoint. This assay endpoint, NVS_ENZ_hPTPN6, was analyzed in the positive analysis fitting direction relative to DMSO as the negative control and baseline of activity. Using a type of enzyme reporter, loss-of-signal activity can be used to understand changes in the enzymatic activity as they relate to the gene PTPN6. Furthermore, this assay endpoint can be referred to as a primary readout, because this assay has produced multiple assay endpoints where this one serves a enzymatic activity function. To generalize the intended target to other relatable targets, this assay endpoint is annotated to the phosphatase intended target family, where the subfamily is non-receptor tyrosine phosphatase.
as §2, with “The follow-up (secondary) screen tested active chemical-pairs in concentration series, as well as a few additional assays not tested in the primary screen, some selected negative inactives, and several cases re-run in the concentration series for confirmatory purposes.” left out

Sequence of human Protein Tyrosine Phosphatase Non-receptor Type 6 (PTPN6), PTPN6 (gene 5777) (P29350 whole entry, looked up): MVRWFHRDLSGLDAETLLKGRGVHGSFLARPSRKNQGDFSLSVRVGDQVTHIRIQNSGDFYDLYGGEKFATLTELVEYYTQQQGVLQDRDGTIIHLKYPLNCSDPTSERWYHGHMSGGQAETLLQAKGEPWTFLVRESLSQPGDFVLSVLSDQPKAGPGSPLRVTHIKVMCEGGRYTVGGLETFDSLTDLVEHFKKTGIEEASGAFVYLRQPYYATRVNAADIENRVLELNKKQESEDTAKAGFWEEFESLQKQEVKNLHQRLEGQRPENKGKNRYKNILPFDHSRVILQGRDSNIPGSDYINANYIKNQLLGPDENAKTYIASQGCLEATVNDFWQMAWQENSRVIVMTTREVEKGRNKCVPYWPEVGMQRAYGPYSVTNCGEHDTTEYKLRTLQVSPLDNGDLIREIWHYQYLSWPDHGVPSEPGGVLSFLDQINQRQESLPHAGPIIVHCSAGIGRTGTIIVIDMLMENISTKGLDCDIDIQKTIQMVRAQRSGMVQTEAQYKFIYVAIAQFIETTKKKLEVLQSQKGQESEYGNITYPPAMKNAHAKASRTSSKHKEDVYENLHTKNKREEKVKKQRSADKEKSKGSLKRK

Q: `CCCCOC(=O)c1ccccc1C(=O)O` was tested. Which outcome did it give?
A: Its outcome is “inactive”.

Q: How did the AC50 turn out when `CN(C)[C@@H]1C(=O)C(C(N)=O)=C(O)[C@@]2(O)C(=O)C3=C(O)c4c(O)cccc4[C@@](C)(O)[C@H]3[C@H](O)[C@@H]12` was run?
A: Its AC50 is 41.4 µM (active).

Q: For `S=C1NCCN1`, which outcome is on record?
A: Its outcome is “inactive”.
